From PubChem BioAssay
AmpC detergent: blocks E. coli AmpC beta-lactamase in detergent assay. P00811. AmpC hydrolysis of nitrocefin, absorbance 480 nm, 0.01% Triton. Potency, µM (top dose mostly 114 µM), inactives show at the highest dose activity change, negative = inhibition, usual class: inhibitors. 370,000 tested, 0.041% active. AID 485294;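 note: 0% = no-compound wells and -100% = no-enzyme wells; nearly all actives have a fitted effect of over 25% in size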
Target sequence (P00811 whole entry, looked up): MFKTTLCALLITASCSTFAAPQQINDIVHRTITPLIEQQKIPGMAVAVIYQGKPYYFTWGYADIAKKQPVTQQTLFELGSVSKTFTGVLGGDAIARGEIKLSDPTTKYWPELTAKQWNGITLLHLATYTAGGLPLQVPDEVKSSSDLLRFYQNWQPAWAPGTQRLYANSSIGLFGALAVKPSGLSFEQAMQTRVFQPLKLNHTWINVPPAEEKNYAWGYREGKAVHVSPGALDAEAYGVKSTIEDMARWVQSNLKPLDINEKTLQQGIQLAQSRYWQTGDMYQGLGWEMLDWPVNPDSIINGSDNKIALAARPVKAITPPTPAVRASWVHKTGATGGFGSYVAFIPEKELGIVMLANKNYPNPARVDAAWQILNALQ
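20 mM phosphate pH 7.0 + 0.01% (detergent screen) or 0.0001% Triton X-100; 5.3 nM AmpC reagent; cpd preinc 15 min RT; nitrocefin (800 uM stock) to start; A480 q20 s × 4 min; Activity was normalised to no-enzyme and no-compound control wells.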
Pf growth 96h: P. falciparum growth inhibition at 96 hours | 320,000 tested, 6.9% active | P. falciparum luciferase reporter growth, 96 h | AID 504834 | Potency, µM (doses to about 28.7 µM), without a hit: at the highest dose activity change, negative = inhibition, hits mostly inhibitors
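Parasite growth measured via integrated firefly luciferase reporter in P. falciparum. Infected erythrocytes at 2% hematocrit, 0.05% parasitemia final were treated 96 hours at 37 C under 5% CO2, and luminescence was read.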
AmpC inh no detg: AmpC beta-lactamase inhibition without detergent. AmpC nitrocefin hydrolysis, absorbance 480 nm, 0.0001% Triton. Potency, µM (highest dose often 57.1 µM), for inactives: at the top dose activity change, negative = inhibition, usual class: inhibitors. 330,000 tested, 0.52% active. AID 485341;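 note: plate controls were no compound for no effect and no enzyme for full effect; nearly all actives have a fitted effect of over 20% in size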
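AmpC (5.3 nM in the dispensed reagent) in 20 mM phosphate pH 7.0 with 0.01% (detergent screen) or 0.0001% Triton X-100 was preincubated with compounds for 15 min at room temperature. Nitrocefin was then added from an 800 uM solution, and hydrolysis was followed at 480 nm.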
HCV inh: HCV inhibition; 340,000 tested, 3.4% active; Potency, µM (top dose mostly 41.8 µM), for the others: at the highest dose activity change, negative = inhibition, hits mostly inhibitors; Huh7.5.1 HCVcc-Cre infection, luciferase reporter, 44 h
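Cells (1,000/well) were plated 4 h before compound, then infected with HCVcc-Cre virus (~0.5 moi). After 44 h further culture, infection was read as luciferase luminescence following a 15 min substrate incubation at room temperature.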
AMA1-RON2 inh: AMA1-RON2 (P. falciparum) interaction inhibition; AlphaScreen AMA1-biotinylated RON2 peptide binding; Potency, µM (series often up to 58.2 µM), for the others: top-dose activity change, negative = inhibition, most hits filed as inhibitors; 360,000 tested, 0.2% active;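 note: 0% = vehicle wells and -100% = peptide control; nearly all actives have a fitted effect of over 45% in size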
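AMA1 (3D7) with his tag at 25 nM final met compounds first, then biotinylated RON2 peptide at 25 nM; detection used donor plus acceptor beads, 10 µg/mL apiece, read by AlphaScreen after 30 min at room temperature.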
Pf growth 48h: inhibits P. falciparum growth in the first generation, 48 h. Potency, µM (highest dose often 28.7 µM), inactives show at the highest dose activity change, negative = inhibition, usual class: inhibitors. 310,000 tested, 5.9% active. P. falciparum luciferase growth in erythrocytes, 48 h
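Here the parasites carry a stable luciferase gene and grow inside erythrocytes in Albumax-based RPMI medium with compound for one erythrocytic cycle. Activity is scored as loss of luminescent signal.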
An asterisk follows results filed as active; ? = inconclusive; . = no result shown; [ ] = another dose, or the depositor's remark. Sampled rows, rich in hits. Any-hit rate of the full collection: about 11%. Calls come from the whole dose curve; as a rule, active = well fitted curve in the direction sought with a large enough effect; inconclusive = small, poorly fitted or top-dose-only effect, or another doubt; inactive = no such curve, though single readings can be large; an effect the other way counts as inactive or inconclusive. Unless noted, % is set by controls: 0 for no effect and ±100 for the full control effect; potency is the fitted concentration of half-maximal effect.

SMILES	AmpC detergent	Pf growth 96h	AmpC inh no detg	HCV inh	AMA1-RON2 inh	Pf growth 48h
CCCCN(CC)Cc1ccc(CNS(=O)(=O)c2cc3c(cc2Cl)NC(=O)CO3)o1	-9.2%	.	.	.	.	.
COc1ccccc1NS(=O)(=O)c1cccc(C(=O)NCC(c2ccc(F)cc2)N2CCOCC2)c1 (centres undefined)	-2.7%	?	?	3.5%[8.37 µM]	-3.7%	?
Cc1ccc(OCC(=O)Nc2cccc(C(=O)OCc3cc(=O)n4cc(C)sc4n3)c2)cc1	7.1%	.	.	.	.	.
O=C(CSc1nccn1-c1ccccc1)NO	-0.1%	0.928µM*	-1.6%	6.6%	-0.7%	2.08µM*
Cc1cc(C)n2nc(SC(C)C(=O)N3CCC4(CC3)OCCO4)nc2n1 (centres undefined)	1.8%	-26.5%	-4.3%	.	-0.8%	2.62µM*
O=C(Cn1nnc(-c2ccccc2)n1)Nc1cccc(S(=O)(=O)N2CCOCC2)c1	0.0%	-5.0%	17.8µM*	-13.4%	0.8%	?
Cc1cccc2c1-c1sc(C(=O)Nc3cccnc3)cc1CO2	?	-5.3%	-10.9%	22.4µM*	-1.5%	?
Cc1ccc(-c2nc3ncccc3o2)cc1NC(=O)c1ccc(-c2ccc(Cl)cc2)o1	-8.0%	.	.	.	.	.
Cc1cccc(/C=c2\s/c(=C\C(=O)C(C)(C)C)[nH]c2=O)c1	-2.3%	2.08µM*	-43.1%	?	-7.7%	?
COc1ccc(OC)c(NC(=O)c2cc3cccc(OC)c3oc2=O)c1	9.5%	.	.	.	.	.
Cc1cc(Nc2ccccc2)nc(NCc2ccccc2)n1	-5.0%	?	4.4%	?	-1.5%	0.586µM*
C=CCNC(=S)Nc1ccc(Cl)cc1	1.1%	29.8%	-18.0%	0.8%	-9.5%	0.0%
Cn1cccc1C(=S)N=P(C1CCCCC1)(N1CCOCC1)N1CCOCC1	-7.5%	8.28µM*	-3.8%	18.1%	2.3%	.
O=C(CCN1CCc2ccccc21)c1ccc2c(c1)OCCO2	?	2.08µM*	-15.9%	?	?	5.22µM*
COc1ccc(N2CC(C(=O)Nc3nnc(SCc4cccnc4)s3)CC2=O)cc1 (centres undefined)	4.1%	13.1µM*	-2.2%	19.3%	2.3%	?
CN1C(=CC=C2C=C(I)C(=O)C(I)=C2)C(C)(C)c2ccccc21	-3.3%	2.08µM*	-30.5%	-23.8%	-12.6%	3.29µM*
CCOC(=O)c1c(NC(=O)OC)sc(C(=O)N(C)C)c1C	-2.5%	-6.1%	-6.2%	-23.1%	6.3%	-8.3%
CCCn1nc(NC(=O)c2cccs2)c2cc3cc(OC)ccc3nc21	-5.2%	-21.1%	-12.8%	10µM*	62.8%	?
COC(=O)c1ccc2nc(C)cc(Nc3ccc(N(C)C)cc3)c2c1	-4.6%	?	-7.4%	-4.2%	?	1.65µM*
O=C(/C=C/c1ccccc1Cl)c1ccc(O)cc1	-9.3%	?	-47.9%	6.2%	-2.0%	52.2%
OC(CON=C1c2ccccc2-c2ccccc21)CN1CCNCC1 (centres undefined)	3.5%	?	47.9%	2.51µM*	-9.6%	?
NC(=O)C1CCN(c2ncnc3c2cnn3-c2cccc(Cl)c2)CC1	4.3%	.	.	.	.	.
CCOc1ccc2nc(NC(=O)CSC3=NCCS3)sc2c1	?	.	-18.7%	8.91µM*	71.6%	?
COc1cc(OC)c2c(-c3ccccc3)cc(=O)oc2c1C(CC(=O)N1CCOCC1)c1ccc2c(c1)OCO2 (centres undefined)	6.1%	?	125.5%	?	15.9%	?
Cc1cccc(C(=O)N2CCc3cc(CNS(=O)(=O)c4ccc(Cl)s4)ccc32)c1	14.0%	.	.	.	.	.
SMILES	AmpC detergent	Pf growth 96h	AmpC inh no detg	HCV inh	AMA1-RON2 inh	Pf growth 48h
CCOC(=O)C1CCN(S(=O)(=O)c2cc(-c3onc(C)c3C)ccc2OC)CC1	4.9%	.	.	.	.	.
COc1ccc(C(CNC(=O)c2ccc(-c3ccccc3Cl)o2)N2CCCC2)cc1 (centres undefined)	.	.	.	.	22.8%	.
CC(=O)Nc1ccc(NC(=O)C2CCN(c3c(NC(C)=O)c(C)nn3-c3ccccc3)CC2)cc1	11.6%	.	.	.	.	.
Cc1cccc(NC(=O)CSc2cn(CC(=O)N3CCC(C)CC3)c3ccccc23)c1C	3.0%	.	.	.	.	.
CCCCN(CCCNC(=O)c1cc(Nc2ccc(OC)c(OC)c2)nc2ccccc12)c1ccccc1	3.5%	.	.	.	.	.
Cc1ccc(-c2nnc(Nc3cccc(C(F)(F)F)c3)c3ccccc23)cc1S(=O)(=O)N1CCOCC1	-3.3%	.	.	.	.	.
Cc1cccc(N(C(=O)c2snc(C(N)=O)c2N)C(C(=O)NC2CCCC2)c2ccncc2)c1 (centres undefined)	0.4%	?	-5.3%	7.0%	2.8%	?
O=C(Nc1ccc(C(=O)OCc2cc(=O)n3c4c(sc3n2)CCCC4)cc1)c1ccccc1	2.5%	.	.	.	.	.
CCOc1ccc(-n2c(=O)c3c(C)c(C)sc3n(CC(=O)Nc3ccc(CC)cc3)c2=O)cc1	1.9%	.	.	.	.	.
Cc1ccc(-c2noc(CCC(=O)NCCCN3CCN(c4ccc(F)cc4)CC3)n2)cc1	-15.6%	123.1%	29.6%	?	7.8%	?
COc1cc(OC)cc(N2C(=O)CC(N3CCC(C(=O)N4CCCCC4)CC3)C2=O)c1 (centres undefined)	0.0%	14.7µM*	104.3%	5.6%	-21.2%	0.2%
COc1ccc(-n2sc3c(c2=S)-c2cc(OC)ccc2NC3(C)C)cc1	-1.9%	?	-31.3%	?	22.4µM*	?
CCc1ccc(-c2cc(C)no2)cc1S(=O)(=O)Nc1ccc(C)cn1	-3.5%	13.1µM*	-25.8%	-13.4%	101.6%	-0.1%
CCOCCCNC(=O)c1c(NC(=O)c2cc(=O)c3cc(C)c(C)cc3o2)sc2c1CCC2	7.7%	.	.	.	.	.
CCc1ccc(C(=O)NC(Cc2c[nH]c3ccccc23)C(=O)OCC(=O)c2ccc(Br)cc2)cc1 (centres undefined)	-6.7%	.	.	.	.	.
COC(=O)c1c(NC(=O)CCCOc2ccc(C)cc2)sc2c1C(C(=O)OC)CC2 (centres undefined)	6.7%	.	.	.	.	.
O=C(CCC1CCN(Cc2ccc(Cl)cc2)CC1)NC1CC1	4.8%	1.04µM*	0.8%	-12.0%	0.6%	-11.4%
COc1ccc(-c2cc(C(F)(F)F)nc(N3CCN(C)CC3)n2)cc1	8.2%	35.6%	155.1%	?	-8.3%	13.1µM*
